Among the data in PubChem BioAssay (NCI) are growth values, retold here.

Some test systems named below: HCT-15 colon; HT29 colon; SNB-75 CNS; SNB-19 CNS; U251 CNS; PC-3 prostate; SK-MEL-5 melanoma; UACC-62 melanoma; LOX IMVI melanoma; SK-MEL-28 melanoma; EKVX NSCLC; UO-31 renal; TK-10 renal; ACHN renal; A498 renal; CCRF-CEM leukemia; MOLT-4 leukemia; SK-MEL-2 melanoma; SN12C renal; CAKI-1 renal.
Common to all, as to assay: NCI-60 one-dose screen, 48 h (100 = growth as untreated, 0 = no growth, -100 = all killed)
Conditions in all cases: 10 µM unless noted

Compounds without any hit were thinned out: in the full panel of roughly 83,000, 20% have a hit.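 Negative percent growth values reflect cell death: -40 means 40% of the cells present at the start died, and -100 means all died.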 A number with no mark means an inactive call. Calls of active or inactive are those of the source. The calls were made as follows: active = growth percent below 10; inactive = the rest.

Regarding `O=C(/C=C/c1cccc(Nc2ccnc3cc(Cl)ccc23)c1)c1ccc(Cl)cc1`, the growth in the test on HCT-15 colon is 54.8%; in the test with HT29 colon, 21.8%; in the test with SNB-75 CNS, 67.6%; in the test on SNB-19 CNS, 63.2%; in the test with U251 CNS, 49.9%; in the test with PC-3 prostate it was 62.9%. Further, the growth with SK-MEL-5 melanoma was 39.6%; in the test with UACC-62 melanoma it was 50.2%; with LOX IMVI melanoma it was 11.2%; with SK-MEL-28 melanoma, 71%; in the test with EKVX NSCLC it was 60.3%; in the test on UO-31 renal it was 30.1%. Moreover, the growth in the test with TK-10 renal was 49%; with ACHN renal, 51.1%; in the test with A498 renal, 44.1%; with CCRF-CEM leukemia, 24.4%; in the test on MOLT-4 leukemia, 24.1%.

As for `CN[C@@H]1C(OC2[C@H](O[C@H]3[C@H](O)[C@@H](O)[C@H](N=C(N)N)[C@@H](O)[C@@H]3N=C(N)N)OC(C)[C@]2(O)CO)OC(CO)C(O)C1O` (stereo partly drawn), the growth in the test with HCT-15 colon is 112%; in the test on HT29 colon, 98.5%; with SNB-75 CNS, 103%; with SNB-19 CNS, 113%; in the test with U251 CNS, 103%; in the test with PC-3 prostate, 108%. For the same compound, the growth in the test on SK-MEL-5 melanoma was 105%; in the test with UACC-62 melanoma, 114%; in the test with LOX IMVI melanoma, 104%; in the test on SK-MEL-2 melanoma, 112%; in the test on EKVX NSCLC it was 113%; in the test with SN12C renal it was 108%. The growth in the test on UO-31 renal is 102%; in the test with CAKI-1 renal, 107%; in the test on A498 renal, 109%; with CCRF-CEM leukemia, 101%; in the test on MOLT-4 leukemia, 92.7%.

Turning to `N[C@H](CS)C(=O)O`, the growth in the test on HCT-15 colon is 96.6%; in the test with HT29 colon it was 95.9%; in the test with SNB-75 CNS it was 84.2%; with SNB-19 CNS, 96.1%; in the test on U251 CNS, 105%; in the test with PC-3 prostate, 94.1%. The growth in the test on SK-MEL-5 melanoma was 105%; in the test with UACC-62 melanoma, 99.9%; in the test with LOX IMVI melanoma, 100%; in the test with SK-MEL-28 melanoma, 125%; in the test with SN12C renal it was 107%; in the test with UO-31 renal, 92.4%. The growth is 97.3% with TK-10 renal; 102% in the test with ACHN renal; 117% with A498 renal; 90.8% in the test on CCRF-CEM leukemia; 104% in the test on MOLT-4 leukemia.

With `COc1cc(C2CC(c3ccc(C)cc3)=NN2C=O)ccc1OCCN(C)C` (stereo not drawn), the growth is 76% in the test on HCT-15 colon; 84.2% in the test with HT29 colon; 62.2% in the test on SNB-75 CNS; 92.5% in the test with SNB-19 CNS; 92.2% in the test on U251 CNS; 79% in the test on PC-3 prostate. The growth in the test on SK-MEL-5 melanoma was 90.2%; with UACC-62 melanoma it was 100%; in the test with LOX IMVI melanoma, 89.8%; with SK-MEL-2 melanoma it was 98.4%; in the test with EKVX NSCLC it was 90.1%; with SN12C renal it was 95.2%. The growth with UO-31 renal is 64.5%; in the test on ACHN renal it was 100%; in the test on A498 renal it was 92.4%; in the test on CCRF-CEM leukemia, 88.7%; in the test with MOLT-4 leukemia, 77.8%.

As to `c1ccc(COc2ccc(Nc3ncnc4c3cnn4-c3ccccc3)cc2)cc1`, the growth in the test with HCT-15 colon is 72.4%; with HT29 colon it was 116%; with SNB-75 CNS, 102%; in the test on SNB-19 CNS it was 96%; with U251 CNS, 106%; in the test with PC-3 prostate, 88.5%. The growth in the test with SK-MEL-5 melanoma was 94.3%; in the test on UACC-62 melanoma, 93.3%; with SK-MEL-28 melanoma, 96%; in the test with SK-MEL-2 melanoma it was 115%; in the test with SN12C renal, 97.4%; in the test with UO-31 renal, 79.6%. In addition, the growth in the test with TK-10 renal was 111%; with ACHN renal it was 104%; in the test on CAKI-1 renal, 99.1%; in the test on A498 renal, 77.9%; in the test on CCRF-CEM leukemia, 80.8%; in the test with MOLT-4 leukemia, 93.1%.

For the compound `c1ccc(-c2n(Cc3ccc4ccccc4c3)cc[n+]2Cc2ccc3ccccc3c2)cc1`, the growth was 15.2% with HCT-15 colon; -83.8% (active) with HT29 colon; -29.5% (active) with SNB-75 CNS; -32.4% (active) with SNB-19 CNS; -93.5% (active) in the test on U251 CNS; -58.8% (active) in the test on PC-3 prostate. The growth in the test with SK-MEL-5 melanoma is -98.4% (active); in the test with UACC-62 melanoma, -80% (active); in the test on LOX IMVI melanoma, -92.5% (active); in the test on EKVX NSCLC it was 3.5% (active); with SN12C renal, -34.7% (active); in the test on UO-31 renal, -16.6% (active). For the same compound, the growth was -69.8% (active) in the test with TK-10 renal; 13.3% in the test with ACHN renal; -20.5% (active) with A498 renal; 6.85% (active) with CCRF-CEM leukemia; -24.9% (active) in the test on MOLT-4 leukemia.

For `Cc1sc2nc(N3CCCCC3)[nH]c(=O)c2c1C`, the growth was 103% with HCT-15 colon; 88.6% in the test on HT29 colon; 91% with SNB-75 CNS; 92.4% in the test on SNB-19 CNS; 92.4% in the test on U251 CNS; 76.4% with PC-3 prostate. Further, the growth with SK-MEL-5 melanoma is 96.9%; in the test on UACC-62 melanoma it was 97.5%; in the test with LOX IMVI melanoma, 99%; in the test on SK-MEL-28 melanoma, 103%; in the test with EKVX NSCLC it was 94.3%; in the test on UO-31 renal, 96%. Also, the growth in the test with TK-10 renal is 106%; in the test on ACHN renal, 103%; with A498 renal, 95%; with CCRF-CEM leukemia, 93.7%; in the test with MOLT-4 leukemia it was 88.8%.

Turning to `COc1cc(/C=C/C(=O)C(C(=O)/C=C/c2ccc(OC(=O)CCNC34CC5CC(CC(C5)C3)C4)c(OC)c2)C(=O)CCNC23CC4CC(CC(C4)C2)C3)ccc1OC(=O)CCNC12CC3CC(CC(C3)C1)C2` (stereo not drawn), the growth in the test with HCT-15 colon is -18.2% (active); in the test on HT29 colon, -71.6% (active); in the test on SNB-75 CNS it was -32.3% (active); with SNB-19 CNS, 39.2%; with U251 CNS, 7.57% (active); with PC-3 prostate it was 13.6%. Moreover, the growth is -36.8% (active) in the test on SK-MEL-5 melanoma; 20.2% in the test with UACC-62 melanoma; -72.7% (active) in the test on LOX IMVI melanoma; 7.68% (active) in the test on SK-MEL-2 melanoma; 19.6% in the test on EKVX NSCLC; 5.02% (active) with SN12C renal. For the same compound, the growth with TK-10 renal is 44.2%; in the test with ACHN renal it was 6.38% (active); with CAKI-1 renal, 18.6%; with A498 renal, 59.3%; in the test with CCRF-CEM leukemia, -36.4% (active); in the test on MOLT-4 leukemia it was -20.4% (active).
